In all, about 320,000 compounds went through this assay and about 1,300 (0.41%) were called active. About 3% were inconclusive and are not listed. No rule for the calls is given here. A selection follows. Entries with a potency or affinity are not part of this list.

This assay is described as follows: growth inhibition of non-replicating M. tuberculosis (AID 488890).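 Also: plate controls were DMSO cells for no effect and high antibiotic wells for full effect.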 The note with it: Mycobacterium tuberculosis non-replicating, at 25 µM, stronger effect = higher value.
In the case of `NC(=O)CC(NC(=O)c1ccc(Br)cc1)c1ccc(NC2CCCCCC2)c([N+](=O)[O-])c1` (stereo not given), the inhibition (in general, the drop in the measured response relative to a control, in per cent) is 7.44%. To `CC1(C)CC(=O)c2cc(C(=O)Nn3cnnc3)c(=O)n(-c3ccccc3)c2C1` belongs 9%; to `CC1(C)CC(=O)c2cc(C(=O)O)c(=O)n(-c3ccccc3)c2C1`, 15.2%. With `COc1ccccc1CCC(=O)OCC(=O)NCc1ccc(OC)c(OC)c1`, the inhibition was -1.1%. In the case of `COc1ccccc1C1NC(=O)CCC1[N+](=O)[O-]` (stereo not given), the inhibition was 3.51%.

Consider `O=C(O)c1ccc(Nc2ccc([N+](=O)[O-])c3nonc23)cc1`, for which the inhibition was found to be 25.2%. To `NS(=O)(=O)c1ccc(Nc2ccc([N+](=O)[O-])c3nonc23)cc1` belongs 66.5%; to `O=C(O)c1ccccc1Nc1ccc([N+](=O)[O-])c2nonc12`, 8.28%; to `CCOc1ccc(Nc2ccc3nonc3c2[N+](=O)[O-])cc1`, -4.04%.

Turning to `O=C(O)c1cccc(Nc2ccc([N+](=O)[O-])c3nonc23)c1`, the inhibition was determined as 16.5%.

Take `O=[N+]([O-])c1c(Nc2ccccc2O)ccc2nonc12`: the inhibition was 61.7%.

As for `COc1ccccc1N1C(=S)N=C(Nc2c(C)cccc2C)C12CCCC2`, the inhibition was determined as 15.9%. The figure for `CC(C)(C)NC(=O)C1CCCN(S(=O)(=O)c2ccc(-n3cnnn3)cc2)C1` (stereo not given) is 17%. As for `COC(=O)CNC(=O)CSc1nnc2cc(C)c3ccccc3n12`, the inhibition is -0.34%. `CC(/C=C/C1[C@H](C)C[C@H](O[C@@H]2O[C@H](CO)[C@@H](O)[C@H](O)[C@H]2O)CC1(C)C)O[C@H]1O[C@H](CO)[C@@H](O)[C@H](O)[C@H]1O` (stereo not given in full): the inhibition was -10.5%.

`Cc1ccc2c(-c3ccc([N+](=O)[O-])cc3)cc(=O)[nH]c2c1`: the inhibition is -4.88%. `Cc1ccc2nc(NCc3ccco3)c(C=NCc3ccco3)c(=O)n2c1`: the inhibition was 0.74%. The figure for `Cc1cccn2c(=O)c(C=Nc3ccccc3)c(NCc3ccco3)nc12` is 56.2%. To `O=C(CN1CCN(S(=O)(=O)c2ccccc2)CC1)NC(=O)NCc1ccco1` belongs 1.38%; to `O=C(O)c1ccccc1NCc1ccncc1`, 4.81%; to `C[C@]12CCC(=O)C=C1CCC1C2CC[C@@]2(C)C1CC[C@]2(C)O` (stereo not given in full), 11.1%.

For `CCCCOC(=O)c1ccc(-c2ccc(/C=N/NC(=S)NCC)o2)cc1`, the inhibition is 73.2%.

As for `O=Cc1ccc(-c2ccc(C(=O)O)cc2)o1`, the inhibition was -8.13%. In the case of `CCOC(=O)c1cc(-c2ccc(/C=N\n3cnnc3)o2)ccc1Cl`, the inhibition turned out to be 10%. To `CCCCOC(=O)c1cc(-c2ccc(/C=N/n3cnnc3)o2)ccc1Cl` belongs 75.6%; to `CC(=O)C1=C(O)C(=O)N(CCC(=O)O)C1c1cccc(F)c1` (stereo not given), -0.65%; to `CCCC(=O)NNc1c2ccccc2nc2ccccc12`, 74.5%. The figure for `O=C(NNc1c2ccccc2nc2ccccc12)c1ccc(O)cc1` is 42%.

Turning to `CCOc1ccc(S(=O)(=O)Nc2ccc(C(=O)NCCCN3CCOCC3)cc2)cc1`, the inhibition was -11.7%. The figure for `CCC(C)C(NC(=O)C1CCC(C)CC1)C(=O)NCc1ccco1` (stereo not given) is -7.14%; for `C/C(=N/NC(=O)CNC(=O)c1ccccn1)c1ccc([N+](=O)[O-])cc1` it is -2.72%. As to `C/C(=N\NC(=O)C(c1ccccc1)c1ccccc1)c1ccccn1`, the inhibition amounted to 78.2%. To `O=S(=O)(c1ccc2nc(-c3ccccc3)[nH]c2c1)N1CCN(c2ccc(Cl)cc2)CC1` belongs -14.5%; to `COc1ccc(/C(C)=N/Nc2ccccc2Cl)c(O)c1`, 9.47%; to `C/C(=N\Nc1ncc(Cl)cc1Cl)c1ccc(OC(F)F)cc1`, 66.3%.

With `COc1ccc([N+](=O)[O-])cc1NC(=O)c1cn(-c2ccc(Cl)cc2)c(=O)c2ccccc12`, the inhibition was -16.7%. For the compound `N#CC1=C(N)Oc2nc[nH]c(=O)c2C1c1cccs1` (stereo not given), the inhibition was -24.7%.

Regarding `Cc1cc(C)n2nc(N)c(N=Nc3ccc(Cl)cc3)c2n1`, the inhibition was found to be 74.1%. Consider `Cc1cc(C)n2nc(N)c(N=Nc3cccc(Cl)c3)c2n1`, for which the inhibition amounted to 79.2%.

In the case of `O=C1N/C(=N/c2ccccn2)SC1Cc1ccccc1` (stereo not given), the inhibition was 61.6%. To `Cc1ccc(CC2S/C(=N/c3ccccn3)NC2=O)cc1` (stereo not given) belongs 21.2%; to `Cn1ccnc1SCC(=O)Nc1cccc(O)c1`, 1.05%; to `CC/C(=N/Nc1ccccc1Cl)c1cnnc(-c2ccccc2)n1`, 5.04%.

Consider `COCCNC(=O)Cn1cc(C(=O)c2ccccc2F)c2ccccc21`, for which the inhibition worked out at 6.99%. To `CCC(NC(=O)c1cc(COc2cncc(Cl)c2)on1)c1ccc(C)cc1` (stereo not given) belongs 61.6%; to `CCC(NC(=O)c1cc(COc2cncc(Cl)c2)on1)c1ccncc1` (stereo not given), 21.9%. The figure for `COCCCN1C(=O)C(=O)/C(=C(/O)c2ccc(OC(C)C)cc2)C1c1ccc(O)c(OC)c1` (stereo not given) is -2.98%; for `CCc1cc2cccc(C)c2nc1SCC(=O)NNC(=O)c1ccco1` it is -10.6%; for `C=CCn1c(O)c(C(C)=Nc2ccc(C(=O)O)cc2)c(=O)[nH]c1=O` it is 6.37%. To `C=CCn1c(O)c(C(C)=Nc2ccc(NC(C)=O)cc2)c(=O)[nH]c1=O` belongs -9.1%; to `O=C(Nc1ccc(Cl)c(Cl)c1)C1=Cc2ccccc2OC1`, 58%.

For the compound `O=S(=O)(Nc1ccc(Cl)c(Cl)c1)N1CCOCC1`, the inhibition is -2.78%.

Turning to `COc1ccc(S(=O)(=O)N2CCCCCC2)cc1NC(=O)CN1C(=O)CNC1=O`, the inhibition came to 13.3%. To `CCNC(=O)C(=O)NCC(c1cccs1)S(=O)(=O)c1ccc(C)cc1` (stereo not given) belongs 2.12%. Regarding `CN(C)c1cc[n+](CC(=O)Nc2ccc(Cl)cc2)cc1`, the inhibition is 9.15%. For `COc1ccccc1-c1nc2cc(Cl)ccc2c(=O)n1O`, the inhibition was 9.28%.

With `O=C(O)c1ccccc1-c1nc2cc(Cl)ccc2c(=O)n1O`, the inhibition is -1.37%.

With `CCc1nc2ccc(Br)cc2c(=O)n1-c1ccccc1C(F)(F)F`, the inhibition came to 26.9%. Take `O=c1c2cc(Br)ccc2nc(-c2ccccc2)n1O`: the inhibition stood at 78.6%.

`O=C(OCn1nnc2ccccc2c1=O)c1ccc(S(=O)(=O)N2CCOCC2)cc1`: the inhibition stood at 33.4%.

For `Cc1nn(-c2ccccc2)c(C)c1NC(=O)COC(=O)c1ccccc1OC(F)F`, the inhibition is 9.15%. Turning to `COc1ccc(NC(=O)C(c2ccccc2)c2ccccc2)c(OC)c1`, the inhibition is -2.93%.

For the compound `Nc1nc2nc(SCC(=O)N3CCCc4ccccc43)[nH]c2c(=O)[nH]1`, the inhibition turned out to be 0.84%. For the compound `CN(C)CCn1c2c(c(SCC(=O)Nc3ccc4c(c3)OCCO4)nc1=O)CCC2`, the inhibition is -16.4%. The figure for `O=C(CNC(=O)c1ccc(Br)o1)NC1CCCCCC1` is -0.81%; for `CC1CCN(C(=O)COC(=O)c2cc(Cl)cc(Cl)c2N)CC1` it is 78.5%; for `O=C(COC(=O)c1ccc(Br)cc1)NC1CCCC1` it is 46.5%. On to `O=C(OCCN1C(=O)c2ccccc2C1=O)c1ccco1`, for which the inhibition is 15.3%. `Nc1c(Cl)cc(Cl)cc1C(=O)OCC(=O)N1CCOCC1`: the inhibition stood at 17.1%.

`O=C(OCCCN1C(=O)c2ccccc2C1=O)c1ccco1`: the inhibition was determined as 10.6%. The figure for `O=C(COC(=O)c1cc([N+](=O)[O-])ccc1Cl)NC1CCCC1` is 73.8%; for `Cc1ccc(C(=O)OCC(=O)NC2CCCCC2)o1` it is 36.7%; for `CCc1ccc(CNC(=O)CN2C(=O)COc3ccccc32)cc1` it is 14.8%. The figure for `COc1ccc(S(=O)(=O)N2CCCC2CNC(=O)C(=O)NCc2ccc3c(c2)OCO3)cc1` (stereo not given) is 10.3%; for `COC(=O)CCC(=O)OC1(C)C(=O)C=C2C=C(C3CC3)N(C3CCCC3)C=C2C1=O` (stereo not given) it is 21.8%; for `NC1=NC(=O)/C(=C/c2ccc(-c3ccc(S(N)(=O)=O)cc3)o2)S1` it is -4.9%. Regarding `Cc1ccc2c(C(=O)CN3CCN(C(=O)c4ccco4)CC3)c(C)[nH]c2c1`, the inhibition is 14%.

For `O=C(NC1CCCCC1)C(c1cccnc1)N(C(=O)c1ccc(Cl)nc1)C1CCCCC1` (stereo not given), the inhibition stood at 20.7%.

Regarding `O=C(NC(=S)Nc1ccc2[nH]c(=O)[nH]c2c1)c1ccccc1[N+](=O)[O-]`, the inhibition is -4.02%. In the case of `CCNC(=O)CSc1nnc(-c2ccccc2)n1-c1ccc(OCC)cc1`, the inhibition worked out at 12%. `O=C1CSC(=Nc2cccc([N+](=O)[O-])c2)N1`: the inhibition was 17.5%.

With `O=C(COC(=O)c1ccc(Br)o1)NCCNC(=O)COC(=O)c1ccc(Br)o1`, the inhibition was determined as 0.38%.

In the case of `O=C(COC(=O)c1ccc([N+](=O)[O-])o1)NCCCc1ccccc1`, the inhibition amounted to 73.4%. On to `O=C(OCC(=O)N1CCCC1)c1cc([N+](=O)[O-])ccc1Cl`, for which the inhibition came to 67.6%. `O=C(OCC(=O)N1CCCC1)c1cccc(Br)c1`: the inhibition amounted to 67.8%. The figure for `Nc1cccc(CP(=O)(c2ccccc2)c2ccccc2)c1` is 1.01%. The figure for `COc1cc(NC(=O)c2ccccc2-n2cnnn2)cc(OC)c1` is 10.3%; for `COc1ccc(C2C(C(C)=O)=C(O)C(=O)N2c2ccc(Br)cc2)cc1` (stereo not given) it is 29.9%. The figure for `COC(=O)CSc1nnc(-c2ccncc2)o1` is -0.32%.

For the compound `COC(=O)c1ccc(CSc2nnc(-c3ccncc3)n2Cc2ccccc2)o1`, the inhibition was found to be 12.6%. The figure for `Cc1ccc(OCC(=O)OC(C)C(=O)NC2CCCCC2C)cc1C` (stereo not given) is 65.7%; for `Cc1c(C(=O)NCc2ccccc2CN2CCCC2)oc2ccc(F)cc12` it is 42%. To `COc1ccc(NC(=O)Nc2nc3ccccc3s2)cc1` belongs -4.36%; to `Cc1nc(Cl)sc1C(=O)Nc1ccccc1`, -6.17%; to `COc1ccc(OC)c(NC(=O)c2nc3ccccc3s2)c1`, -0.73%. The figure for `Cc1nc(C)c(C(=O)Nc2ccccc2)s1` is -13.4%; for `O=C(NCc1ccccc1)c1nc2ccccc2s1` it is 79.5%. With `O=C(NCc1ccco1)c1cccnc1-c1nc2ccccc2s1`, the inhibition is 27.7%. The figure for `CN(C(=O)COC(=O)CSc1cc(Cl)ccc1Cl)c1c(N)n(Cc2ccccc2)c(=O)[nH]c1=O` is 7.95%; for `COc1ccc(CC2C(=O)OC(C)(C)OC2=O)c(Cl)c1OC` it is -14.3%. Turning to `CCCC1=C(C(=O)OCC)C(c2cccnc2)n2nc(C)nc2N1` (stereo not given), the inhibition is -11.9%. Regarding `COCCn1c(=O)c2c(nc3n2CC(C)CN3CCc2ccccc2)n(C)c1=O` (stereo not given), the inhibition came out at 22.9%. Consider `Cc1[nH]c(=O)[nH]c(=O)c1S(=O)(=O)N1CCN(c2ccccc2F)CC1`, for which the inhibition is -5.44%. The figure for `COc1ccc(OC)c(C(=O)c2oc3ccccc3c2NC(C)=O)c1` is -5.83%.

Consider `CCOC(=O)c1sc(=S)n(-c2ccc3c(c2)OCO3)c1N`, for which the inhibition was 1.96%. For `N/C(=N\OC(=O)c1ccc(Cl)cc1)c1ccc(Cl)cc1`, the inhibition worked out at 69.9%. The figure for `N/C(=N\OC(=O)c1ccccc1Cl)c1cccc([N+](=O)[O-])c1` is 66.7%; for `N/C(=N\OC(=O)c1ccccc1Cl)c1ccccn1` it is -3.97%; for `N/C(=N\OC(=O)c1ccc(Cl)cc1)c1ccccn1` it is 28.3%.

In the case of `C=CCOC(=O)c1cn(CC)c2nc(C)ccc2c1=O`, the inhibition is -10.5%.
